Holding throughout (experiment): DAPPL (digital affinity profiling via proximity ligation, sequencing); 10 mM Tris-HCl pH 7.5, 50 mM NaCl, 1 mM DTT, 4% glycerol, room temperature, 30 min; GST-TFs on glutathione beads, 16-mer random dsDNA library, 0.1% formaldehyde crosslink after washing; high values mean tight binding
For one test, the target named is T1, FEV (Homo sapiens, UniProt Q99581 1-238).
T1 sequence: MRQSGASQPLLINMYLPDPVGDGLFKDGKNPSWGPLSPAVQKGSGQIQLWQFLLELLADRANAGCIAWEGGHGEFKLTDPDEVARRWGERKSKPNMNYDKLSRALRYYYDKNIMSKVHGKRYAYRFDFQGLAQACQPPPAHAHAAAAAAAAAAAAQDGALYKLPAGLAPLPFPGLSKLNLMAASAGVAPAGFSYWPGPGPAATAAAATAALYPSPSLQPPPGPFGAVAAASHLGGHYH
The conditions noted are these: protein: recombinant; tags: N-terminal GST; dsDNA, one strand shown. The method, boiled down:
(§1)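 Human transcription factors fused to GST were expressed in yeast, captured on glutathione beads, given DNA barcodes and pooled with a GST-only negative control. Pools were incubated with 200 nmole of a 16-mer random double-stranded DNA library in Tris/NaCl/DTT/glycerol buffer at room temperature for 30 min. They were then washed, crosslinked with 0.1% formaldehyde, proximity-ligated (BsaI/T4 ligase, 1 h, 37 °C), PCR-amplified and sequenced on an Illumina NextSeq500. Binding signal is each 6-mer's read frequency for a factor divided by its frequency for the GST control.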

A further test addresses ETV5 (Homo sapiens, UniProt P41161 1-510). Particulars: protein: recombinant; tags: N-terminal GST; dsDNA, one strand shown. The method in brief:
as §1

The next test concerns the target HSF1 (Homo sapiens, UniProt Q00613 1-529). Particulars: protein: recombinant; tags: N-terminal GST; chain copies: 3; dsDNA, one strand shown. The method, boiled down: as §1
The target in the next test is T2, SPIC (Homo sapiens, UniProt Q8N5J4 1-248).
T2 sequence: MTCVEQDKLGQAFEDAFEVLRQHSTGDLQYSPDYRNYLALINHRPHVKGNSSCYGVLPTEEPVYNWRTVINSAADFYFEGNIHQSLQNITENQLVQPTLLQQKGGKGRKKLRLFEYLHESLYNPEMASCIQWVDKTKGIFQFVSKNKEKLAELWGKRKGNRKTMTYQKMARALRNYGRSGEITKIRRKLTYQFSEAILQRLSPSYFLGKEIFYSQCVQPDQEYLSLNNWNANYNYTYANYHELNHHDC
The conditions noted are these: protein: recombinant; tags: N-terminal GST; dsDNA, one strand shown. The method, boiled down: as §1

Another test has as its target ELF4 (Homo sapiens, UniProt Q99607 1-663). Particulars: protein: recombinant; tags: N-terminal GST; dsDNA, one strand shown. The method, boiled down:
as §1

Another test concerns the target T3, ELK4 (Homo sapiens, UniProt P28324-2 1-405).
T3 sequence: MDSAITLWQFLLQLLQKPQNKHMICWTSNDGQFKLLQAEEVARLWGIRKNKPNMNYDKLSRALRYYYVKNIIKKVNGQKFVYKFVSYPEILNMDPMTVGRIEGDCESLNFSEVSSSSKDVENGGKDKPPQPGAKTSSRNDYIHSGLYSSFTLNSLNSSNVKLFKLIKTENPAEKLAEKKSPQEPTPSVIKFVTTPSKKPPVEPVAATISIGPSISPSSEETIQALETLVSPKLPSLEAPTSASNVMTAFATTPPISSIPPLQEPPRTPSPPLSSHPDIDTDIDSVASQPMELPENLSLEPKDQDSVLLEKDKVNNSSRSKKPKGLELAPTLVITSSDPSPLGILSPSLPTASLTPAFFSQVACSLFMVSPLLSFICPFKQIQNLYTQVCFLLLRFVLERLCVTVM
The conditions noted are these: protein: recombinant; tags: N-terminal GST; dsDNA, one strand shown. The method, boiled down:
as §1

Another test addresses T4, ETV2 (Homo sapiens, UniProt O00321 1-342).
T4 sequence: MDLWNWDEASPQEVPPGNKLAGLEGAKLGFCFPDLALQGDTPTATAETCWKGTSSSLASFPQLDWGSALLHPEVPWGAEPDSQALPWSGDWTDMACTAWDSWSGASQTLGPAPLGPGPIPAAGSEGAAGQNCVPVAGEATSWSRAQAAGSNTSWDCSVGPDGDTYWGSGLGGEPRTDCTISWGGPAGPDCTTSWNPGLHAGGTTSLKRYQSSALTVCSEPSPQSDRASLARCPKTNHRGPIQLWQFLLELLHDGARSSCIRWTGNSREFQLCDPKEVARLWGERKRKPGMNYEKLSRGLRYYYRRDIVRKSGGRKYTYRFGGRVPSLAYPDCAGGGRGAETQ
Particulars: protein: recombinant; tags: N-terminal GST; dsDNA, one strand shown. The method, boiled down:
as §1

Another test deals with T5, ELF3 (Homo sapiens, UniProt P78545 1-371).
T5 sequence: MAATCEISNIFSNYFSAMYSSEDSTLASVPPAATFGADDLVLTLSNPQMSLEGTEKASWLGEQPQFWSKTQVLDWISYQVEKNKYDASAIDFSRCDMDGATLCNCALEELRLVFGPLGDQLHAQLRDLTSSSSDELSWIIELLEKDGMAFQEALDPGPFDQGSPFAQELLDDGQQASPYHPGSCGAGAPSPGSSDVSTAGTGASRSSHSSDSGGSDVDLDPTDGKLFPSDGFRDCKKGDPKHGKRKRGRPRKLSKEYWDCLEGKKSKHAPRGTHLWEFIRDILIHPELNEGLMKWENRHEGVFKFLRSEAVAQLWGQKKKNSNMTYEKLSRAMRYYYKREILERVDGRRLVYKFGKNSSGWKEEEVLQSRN
The conditions noted are these: protein: recombinant; tags: N-terminal GST; dsDNA, one strand shown. The method, boiled down:
as §1

Another test concerns the target ETV1 (Homo sapiens, UniProt P50549 1-477). Particulars: protein: recombinant; tags: N-terminal GST; dsDNA, one strand shown. The method, boiled down:
as §1

A further test has as its target CRX (Homo sapiens, UniProt O43186 1-299). Particulars: protein: recombinant; tags: N-terminal GST; dsDNA, one strand shown. The method in brief:
as §1

This passage reports binding signal results from paper PMC7862700, “An all-to-all approach to the identification of sequence-specific readers for epigenetic DNA modifications on cytosine”.

Sequence of ETV5 (P41161 whole entry): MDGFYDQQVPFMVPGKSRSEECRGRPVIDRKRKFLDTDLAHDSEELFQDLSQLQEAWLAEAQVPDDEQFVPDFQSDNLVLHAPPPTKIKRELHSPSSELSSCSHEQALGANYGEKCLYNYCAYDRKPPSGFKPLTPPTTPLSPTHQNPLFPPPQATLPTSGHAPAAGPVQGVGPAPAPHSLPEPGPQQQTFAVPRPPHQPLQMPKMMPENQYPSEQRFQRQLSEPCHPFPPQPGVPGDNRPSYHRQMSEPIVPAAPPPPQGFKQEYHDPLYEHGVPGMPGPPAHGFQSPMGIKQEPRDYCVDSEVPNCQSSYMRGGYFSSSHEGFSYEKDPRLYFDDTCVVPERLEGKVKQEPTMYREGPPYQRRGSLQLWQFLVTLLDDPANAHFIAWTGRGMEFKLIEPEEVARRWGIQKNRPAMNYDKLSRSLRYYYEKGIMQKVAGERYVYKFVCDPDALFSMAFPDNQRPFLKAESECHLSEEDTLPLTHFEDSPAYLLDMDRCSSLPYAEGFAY
Sequence of CRX (O43186 whole entry): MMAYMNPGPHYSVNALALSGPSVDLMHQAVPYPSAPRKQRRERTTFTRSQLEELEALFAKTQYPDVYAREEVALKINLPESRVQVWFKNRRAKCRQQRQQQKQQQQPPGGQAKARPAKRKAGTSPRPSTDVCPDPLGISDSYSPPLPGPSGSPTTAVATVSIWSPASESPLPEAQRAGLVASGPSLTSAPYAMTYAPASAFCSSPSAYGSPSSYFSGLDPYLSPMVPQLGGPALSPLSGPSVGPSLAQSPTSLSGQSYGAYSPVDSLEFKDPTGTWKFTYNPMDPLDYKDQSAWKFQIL
Sequence of ELF4 (Q99607 whole entry): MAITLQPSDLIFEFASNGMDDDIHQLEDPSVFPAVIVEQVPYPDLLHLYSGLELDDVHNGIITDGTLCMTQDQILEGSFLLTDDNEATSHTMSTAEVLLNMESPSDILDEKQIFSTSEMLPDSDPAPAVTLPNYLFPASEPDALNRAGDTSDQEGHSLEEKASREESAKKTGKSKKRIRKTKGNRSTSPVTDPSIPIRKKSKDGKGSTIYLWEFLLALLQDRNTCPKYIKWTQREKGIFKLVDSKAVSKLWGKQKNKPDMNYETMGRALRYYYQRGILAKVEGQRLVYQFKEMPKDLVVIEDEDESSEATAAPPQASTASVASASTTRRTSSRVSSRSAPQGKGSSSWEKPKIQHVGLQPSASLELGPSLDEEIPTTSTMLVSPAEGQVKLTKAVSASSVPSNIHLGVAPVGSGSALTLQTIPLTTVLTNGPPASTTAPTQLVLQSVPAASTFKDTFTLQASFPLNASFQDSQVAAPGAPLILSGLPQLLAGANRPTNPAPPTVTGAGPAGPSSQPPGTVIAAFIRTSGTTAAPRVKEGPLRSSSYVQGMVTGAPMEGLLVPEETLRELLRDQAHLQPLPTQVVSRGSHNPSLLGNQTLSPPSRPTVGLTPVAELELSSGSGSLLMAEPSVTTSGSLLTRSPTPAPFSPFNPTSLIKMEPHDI
Sequence of ETV1 (P50549 whole entry): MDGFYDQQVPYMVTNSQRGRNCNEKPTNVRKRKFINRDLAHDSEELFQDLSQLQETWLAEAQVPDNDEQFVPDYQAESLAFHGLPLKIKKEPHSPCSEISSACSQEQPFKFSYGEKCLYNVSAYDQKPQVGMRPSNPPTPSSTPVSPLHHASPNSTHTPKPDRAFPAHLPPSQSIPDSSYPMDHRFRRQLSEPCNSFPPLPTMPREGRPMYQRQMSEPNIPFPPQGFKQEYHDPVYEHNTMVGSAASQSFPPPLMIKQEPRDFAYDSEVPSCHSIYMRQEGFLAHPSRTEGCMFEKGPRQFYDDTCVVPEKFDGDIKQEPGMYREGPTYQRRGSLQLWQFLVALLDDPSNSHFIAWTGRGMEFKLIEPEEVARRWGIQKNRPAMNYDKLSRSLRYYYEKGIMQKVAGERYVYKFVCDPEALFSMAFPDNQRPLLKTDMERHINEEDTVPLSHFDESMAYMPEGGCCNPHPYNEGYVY
Sequence of HSF1 (Q00613 whole entry): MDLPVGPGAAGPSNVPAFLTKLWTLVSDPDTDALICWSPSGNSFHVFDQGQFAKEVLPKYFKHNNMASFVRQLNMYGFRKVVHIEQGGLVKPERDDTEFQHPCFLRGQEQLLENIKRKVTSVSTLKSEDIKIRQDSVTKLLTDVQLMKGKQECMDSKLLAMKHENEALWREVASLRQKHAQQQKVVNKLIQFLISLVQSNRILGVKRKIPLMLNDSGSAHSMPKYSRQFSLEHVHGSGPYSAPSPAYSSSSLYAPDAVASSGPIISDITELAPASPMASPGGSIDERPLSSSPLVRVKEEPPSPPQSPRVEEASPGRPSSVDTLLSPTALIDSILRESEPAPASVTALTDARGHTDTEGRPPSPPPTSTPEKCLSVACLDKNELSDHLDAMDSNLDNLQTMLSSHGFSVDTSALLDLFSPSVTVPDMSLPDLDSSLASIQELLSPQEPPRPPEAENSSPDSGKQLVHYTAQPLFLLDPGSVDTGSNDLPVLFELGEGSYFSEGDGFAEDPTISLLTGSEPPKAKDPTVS

Regarding ATGCAC, the binding signal in the test with FEV is 1.37 fold enrichment (6-mer frequency, TF over GST control); in the test with ETV5 it was 1.28 fold enrichment (6-mer frequency, TF over GST control); with HSF1 it was 1.03 fold enrichment (6-mer frequency, TF over GST control); with SPIC, 1.19 fold enrichment (6-mer frequency, TF over GST control); in the test with ELF4 it was 1.3 fold enrichment (6-mer frequency, TF over GST control); with ELK4 it was 1.36 fold enrichment (6-mer frequency, TF over GST control). Also, the binding signal with ETV2 was 1.3 fold enrichment (6-mer frequency, TF over GST control); with ELF3 it was 1.36 fold enrichment (6-mer frequency, TF over GST control); with ETV1, 1.19 fold enrichment (6-mer frequency, TF over GST control).
In the case of CAGAAT, the binding signal is 1.05 fold enrichment (6-mer frequency, TF over GST control) in the test with FEV; 1.01 fold enrichment (6-mer frequency, TF over GST control) with ETV5; 2.05 fold enrichment (6-mer frequency, TF over GST control) in the test with HSF1; 1.01 fold enrichment (6-mer frequency, TF over GST control) in the test with SPIC; 1.13 fold enrichment (6-mer frequency, TF over GST control) with ELF4; 1.05 fold enrichment (6-mer frequency, TF over GST control) in the test with ELK4. The binding signal with ETV2 is 1.13 fold enrichment (6-mer frequency, TF over GST control); with CRX, 1.34 fold enrichment (6-mer frequency, TF over GST control); with ETV1, 1.04 fold enrichment (6-mer frequency, TF over GST control).
With GTCTAA, the binding signal with FEV was 1.03 fold enrichment (6-mer frequency, TF over GST control); in the test with ETV5, 1.01 fold enrichment (6-mer frequency, TF over GST control); in the test with HSF1, 1.03 fold enrichment (6-mer frequency, TF over GST control); in the test with SPIC, 1.11 fold enrichment (6-mer frequency, TF over GST control); with ELF4 it was 1.13 fold enrichment (6-mer frequency, TF over GST control); in the test with ELK4, 1.14 fold enrichment (6-mer frequency, TF over GST control). The binding signal with ETV2 is 1.06 fold enrichment (6-mer frequency, TF over GST control); in the test with CRX, 1.33 fold enrichment (6-mer frequency, TF over GST control); with ETV1, 1.11 fold enrichment (6-mer frequency, TF over GST control).
In the case of TTCGCG, the binding signal with FEV was 1.09 fold enrichment (6-mer frequency, TF over GST control); with ETV5, 1.04 fold enrichment (6-mer frequency, TF over GST control); in the test with HSF1 it was 1.98 fold enrichment (6-mer frequency, TF over GST control); with SPIC it was 1.16 fold enrichment (6-mer frequency, TF over GST control); with ELF4, 1.06 fold enrichment (6-mer frequency, TF over GST control); in the test with ELK4, 1.26 fold enrichment (6-mer frequency, TF over GST control). For the same sequence, the binding signal in the test with ETV2 was 1.2 fold enrichment (6-mer frequency, TF over GST control); with CRX, 1.29 fold enrichment (6-mer frequency, TF over GST control); with ETV1, 1.02 fold enrichment (6-mer frequency, TF over GST control).
As to CTTGTC, the binding signal with FEV is 1.23 fold enrichment (6-mer frequency, TF over GST control); with ETV5, 1.34 fold enrichment (6-mer frequency, TF over GST control); in the test with HSF1 it was 1.07 fold enrichment (6-mer frequency, TF over GST control); in the test with SPIC it was 1.14 fold enrichment (6-mer frequency, TF over GST control); with ELF4, 1.41 fold enrichment (6-mer frequency, TF over GST control); with ELK4, 1.33 fold enrichment (6-mer frequency, TF over GST control). Also, the binding signal was 1.08 fold enrichment (6-mer frequency, TF over GST control) in the test with ETV2; 1.32 fold enrichment (6-mer frequency, TF over GST control) in the test with ELF3; 1.27 fold enrichment (6-mer frequency, TF over GST control) with ETV1.
As for AGTTCC, the binding signal with FEV is 1.96 fold enrichment (6-mer frequency, TF over GST control); with ETV5, 2.29 fold enrichment (6-mer frequency, TF over GST control); with HSF1, 1.34 fold enrichment (6-mer frequency, TF over GST control); with SPIC it was 2.42 fold enrichment (6-mer frequency, TF over GST control); with ELF4 it was 1.97 fold enrichment (6-mer frequency, TF over GST control); with ELK4 it was 1.98 fold enrichment (6-mer frequency, TF over GST control). In addition, the binding signal was 1.88 fold enrichment (6-mer frequency, TF over GST control) with ETV2; 2.05 fold enrichment (6-mer frequency, TF over GST control) in the test with ELF3; 2.21 fold enrichment (6-mer frequency, TF over GST control) in the test with ETV1.
On to CTGTAA, for which the binding signal is 1.05 fold enrichment (6-mer frequency, TF over GST control) with ETV5; 1.09 fold enrichment (6-mer frequency, TF over GST control) with HSF1; 1.24 fold enrichment (6-mer frequency, TF over GST control) in the test with SPIC; 1.06 fold enrichment (6-mer frequency, TF over GST control) in the test with ELF4; 1.09 fold enrichment (6-mer frequency, TF over GST control) in the test with ELK4; 1.21 fold enrichment (6-mer frequency, TF over GST control) in the test with ETV2. Also, the binding signal in the test with CRX is 1.25 fold enrichment (6-mer frequency, TF over GST control); with ETV1, 1 fold enrichment (6-mer frequency, TF over GST control).
